From PubChem BioAssay AID1159506 (National Center for Advancing Translational Sciences (NCATS), 2015)
Over roughly 59,000 sequences, the read-out has its median near -0.00055; the lowest 2% begin near -2. Only a selection was taken, and the lowest values are over-represented in it overall.

Assay: Identification of proteins required for the processing of the EWS-FLI1 nascent transcript;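 also: robust z of luciferase light less the median z of siRNAs with the same seed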
Settings: TC32 Ewing sarcoma NR0B1-luc vs CMV-luc (EWS-FLI1 target promoter against control promoter), 48 h; screened at 20 nM (by protocol)
In short: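 Parallel TC32-NR0B1-luc and TC32-CMV-luc reverse transfections with 20 nM siRNA in RPMI-1640/10% FBS, luciferase measured 48 h later. Seed-adjusted z-scores from normalized, z-score-MAD transformed data; AllStars negative and siGL4 controls on each plate.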

Point of comparison: UGGUUUGUCAGCGGGAUUC against MINK1, seed-corrected z-score -2.53. Against it:
- AUUGUUUGUGGUAUUGUAG against CRHR1 — higher, 0.211
- UGAGUGCUUACUGGUUUGC against C9orf47 — lower, -3.58
- UCGGAUGUAUCUGAGGUGC against DCAF8L1 — higher, -0.269
- UCUAAUUCUGCGGCUUUUC against SCAMP1 — higher, -0.0112
- UAGAUGCUCAGGGAUCACC against AS3MT — higher, 1.06
- UUUCGAACACGAAACAUUC against LOC340089 — higher, -0.0497
- AUACCUGCUAAUGUCAUCC against ERCC6 — lower, -3.8
- ACAGUUAGUAUUGUACUUG against ZNF280C — higher, 0.315
- UGAGUUUCCAGGCUAUCAC against CCDC122 — lower, -2.99
- AUACUGAAAAUAGUACAUG against KMT5A — higher, 0.332
- UGUACAGAGAGGGCAUGUG against BAIAP2L2 — higher, -1.82
- UUUCAUAGAUUAGCACUCC against PRKACB — higher, -0.257
- UCGGUGAUGAGGCUGAUCC against G6PC3 — higher, -0.843
- AGUGUAACAGACAUCAUGC against DLAT — higher, -0.966
- UUGUAUUCCCUUGUGGUCC against KHDRBS1 — lower, -2.93
- UGCUUUGUCGUAAUCUUCC against UNC45A — higher, -0.29
- AAAAUAAUCGAUGUGAUUU against FOXI3 — higher, -0.41
- AUCACUCUCACAUACAUGG against RCAN1 — higher, -0.288
- UAUCGUGAAACAGACUUCC against SND1 — higher, 0.0523
- UUCUAAACAACUCUUGGAC against RPUSD4 — higher, -0.962
- UACAGGGUCAGGGAGAGGU against PTPN6 — higher, -2.18
- UUGUAUACAACCUAUCAAC against B4GALT6 — higher, -0.657
- UUAUUUUGAAUAGCCUUCC against SERBP1 — higher, 1.09
- UAUAUCGACAGCUCAGCUC against SUPT6H — lower, -4.43
- UUGGUAUCCAAAGACGAUG against RTKN2 — higher, -0.918
- AAGGGCAAAGGAGUGAGGC against LOC100289495 — higher, -0.199
- UUCUGGUUAGUCAUAUUGG against HDAC1 — higher, -0.41
- UUGAGGGCAGAAGUACACU against FAM231D — higher, -0.76
- AUCCGAACACCCAUAAGCC against POLK — higher, -0.479
- UUAAUUCUAUUCGAUCAUC against MNS1 — higher, 0.033
- UCUUAUGUUGGUGUUGUUC against SMOC1 — higher, 0.0653
- UGAGUGAUAGUCUAGACUC against SOX9-AS1 — higher, 0.0191
- UUUAUUUAGGGAGCUCCAG against ETHE1 — higher, 0.835
- UUACGUUCAGAGUCUAUCG against C17orf75 — higher, 0.0852
- UUGUUGAUCACUUUGACGG against IKZF3 — higher, 0.604
- AAACAGUCCAUUAACUUCU against RBM38 — higher, 0.257
- UUCUUGGUAAGAUCGAGAG against RNF43 — lower, -2.77
- AAUGCGAUUAUUGUCUGUC against CCT3 — higher, 0.0264
- UCGGUUGUAUAUGUCAUCC against KIAA0100 — higher, 0.141
- UUCACUGAUCUGAAAGUUG against NAA10 — higher, 0.839
- UCACUGUGCAUUUCUCCAC against GUCD1 — higher, 0.93
- UUAUAGUAUGCAGGAAUGG against FAM150B — higher, -1.67
- UGACUAAGAACUGUAUCCC against CC2D2B — higher, -2.16
- UUUUCGGCGUGUAUCCUCG against CHMP1B — higher, -0.617
- UCUUUGACAAGGACCCUUC against G2E3 — higher, 1.23
- UAGGUCAAGAUAACCAUGC against OR8K1 — lower, -13.9
- UUUGUGCUGCUUGUUCUCG against ADCK3 — higher, -1
- UGUAUCUCGAUCUUCACCG against STRN — higher, -0.0881
- UGCAUGAAUAGAGUCGGCG against RAB22A — higher, -0.347
- AAAUAUAUAGGGCAUCCAG against PLEKHM1P1 — higher, 0.174
- UCUUCUCUAAGUCUAGGUC against POM121 — higher, 0.532
- UGCUGAAUAGGUCCAAUCC against HERPUD1 — higher, -1.46
- UCAUAUGGAACUCUAAAGC against PIK3CG — higher, 0.358
- AAUCUUCAAACAGCCGCUC against CHRNA3 — higher, -2.52
- AUAUGAUUCCCAAUUAAUG against TMEM119 — higher, 1.74
- UAAGAUCCGAGUCACUAUC against RPH3AL — higher, -0.639
- UUUCAGCUUCUUGUACUGG against ROCK1P1 — lower, -2.99
- UCGUUGAUCACAAUUAGCU against ADAM11 — higher, 0.436
- UCUGGUAUCAGAAAGUUCG against BBS7 — higher, -0.128
- ACAGAUAUAGGAGAAAGCC against NUMBL — higher, 0.00267
- UAGCCUAUCAAUGAAACCU against ZNF222 — higher, 0.694
- UUUACGUCGUUCUUCUUCC against TXLNG — higher, 0.0162
- UUUGGGUCAACGGUGAGGU against KIAA2012 — higher, 0.316
- AUGUUUUUCAAGUAGCUUC against CDRT4 — higher, -1.38
- UUAACUUGUUGUAUUGCUG against CCDC109B — higher, 1.36
- AACACUAUUUAGCUCAUUC against TARBP1 — higher, 0.0464
- UGAGAGAUAAUUUUGGGAG against SPDYC — lower, -12.8
- UUACUUUCUUCAACCAAAG against TRMT6 — higher, 0.527
- UUUCGAAGUUGCAUGGUUG against KDM5D — higher, -0.291
- UCUUAGACCCUGGAGGUGG against TBRG4 — higher, -0.178
- UAUUAGACAGAACUCUUGG against TNRC6C — lower, -14.8
- UUAGAUUUCUCCCUCGGUG against ZNF136 — higher, -0.576
- UCUUCGAACUGAAUGAGUG against ME2 — higher, 0.165
- UUUACUGGGAUAGUUAAUC against C2CD4A — higher, 1.08
- UCCACUAUUACAACAGCCC against SFPQ — lower, -2.65
- UUCUUAUCAAGAAUAGUCC against PTER — higher, -0.285
- UUCUGCGUCACUUUCUACC against CRNKL1 — higher, -0.902
- UUUGGGACAAGGCACAAGC against PRKCDBP — higher, 0.468
- UACAAUACUAUUUCGAAUC against ZNF44 — higher, -0.235
- UCAAAUACUGGUCGAAUUC against SOX7 — higher, 0.0233
- UUGGGCAUAAUGGAAGCUG against EIF2B2 — higher, -1.39
- UUGGGUAGUAGCAUAGCCU against SYNC — higher, -2.19
- UUGAUUUCCACUCCUUUUG against SGCD — higher, -0.522
- UAUUUCUCGAUUAUCUUCA against ICA1L — higher, -1.21
- UGCAGUACCAGGUUCAGGG against DOK1 — higher, 0.361
- AAUCCCAAAACCUUCUCGC against TPRG1L — higher, -2.07
- ACUUGGAAAUCUCUUUUCG against FAM117A — higher, 0.27
- UGUUGCAUUCUUGUCAUCC against CRAMP1 — higher, -0.303
- UGACAUGUCCUCAACAUCA against TMEM91 — higher, -1.41
- UUAUCGUCAUGGUAAACAC against GXYLT1 — higher, 0.378
- UCAGUAUCCAGGUCAGUGC against LEMD2 — higher, 0.794
- UCCUCCCUAACAAAUAGGC against NUDT16 — higher, -0.295
- AAGGUUGCUAUACGUGGGC against C19orf35 — lower, -2.85
- UUUCAAUCCUGUAAGGGUC against CDC23 — higher, 0.07
- UGGAUAAUCAGGAUGGUCC against AKR1C4 — higher, -0.343
- UAAGCAACAGGAGCUCAGU against KRT6B — higher, 0.507
- UGGUUGAUCAAUGCGAUAG against C11orf54 — higher, -0.331
- UUUGAGUACUCCAAGAUGU against C20orf96 — higher, 0.627
- AUAGCUUCCACUUUAGCGG against KDM5A — lower, -3.29
- AUAGGUACUACAUAUGAGC against DSC2 — higher, -0.323
- AACAUAACAGUUGAAGUGA against TMEM244 — higher, -0.604
- UGAGCUACAUGUGAAGGCC against ZNF35 — higher, -0.965
- UAAUUUCAAGCCGAUCUUC against EIF3H — higher, -1.14
- UUGACUAUAACCUGAAGCC against OTX2 — lower, -2.79
- UAGGAAUCCUCGUUUAGUG against YWHAH — higher, 0.112
- UCAUUGUCCGAUGCCUUGG against SLCO1B3 — higher, -0.953
- UUCUGCCCAAGUACAAUGG against C16orf52 — higher, -2.07
- UCUUUGAGAAUGUCAAGCU against TIMM44 — higher, 0.11
- UCUCUGUAUCGUAUGGUGG against NTN4 — higher, -0.868
- UUGGUAGACACCUCCUUGU against KRT13 — higher, 0.268
- UUUGCGACAAAACAGUUUG against DEPTOR — higher, 0.125
- AUCAGAAUCAGGAUAGGCC against RND2 — higher, 0.812
- AAUCUCACAGGUGAAGUGG against OR2S2 — higher, -0.14
- AGAGUUGUCAGAAGGGCGG against NCR2 — lower, -5.82
- UGCAUAAUAAGUCAUGUGG against DCN — higher, -0.34
- UUUCCUUCUGCUCUCGUGC against RCAN3 — higher, 0.855
- AUCUUUAGAACAUCGGUGG against SLC25A14 — higher, -0.984
- AUAUGCUUCACCUCUUUAC against SNTB2 — lower, -2.92
- AUAAGGAUUACUAGUUUUG against CDK8 — higher, 0.165
- UAAGCACACACAAUGGUAC against DLK2 — higher, 0.0903
- UAUGGGCCGUGGACUCUCA against TPSAB1 — higher, -0.127
- UACAGGGACACCACCUUGC against BOK — higher, -0.14
- UGGUCUUCACAUUAGAUGC against NUTM1 — higher, -2.03
- UUGUAGUACAUUAACCUUG against ANKRD26 — higher, 0.963
- UGACAUACUUCGUAAGUCC against ERLEC1 — higher, 0.555
- UUCAUAAAGAGGAGGUACC against CLUH — higher, 0.239
- AUUUUGAACAUGUUUGCUG against NAPA — higher, 0.31
- UUCUGGUAGAUGUGACUGC against ZNF83 — higher, -0.405
- UACAAGAUUAUAGGCGGUC against TRAPPC11 — higher, 0.0691
- UCUGAGUCCUCUGUAACCU against MZF1 — higher, -2.17
- UACAGUUCAUCAAUCGUCA against APOA1BP — higher, 0.829
- UAUACUUCCCAAGAAGUCC against FAM217B — higher, 0.596
